# About 3,100 (0.84%) of roughly 370,000 compounds were called active.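 How the source made its calls: active means inhibition above the mean of compounds lying between control limits plus 3 SD, set per campaign (cut at about 8.5% in these data); inactive means the rest.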 The full list was thinned out, with actives kept by preference.
# Molecular target: Disintegrin and metalloproteinase domain-containing protein 17 (Homo sapiens) (UniProt P78536)
# Test: inhibition of ADAM17 peptide cleavage – biochemical, QFRET, primary screen (AID 720648);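 further: 0% = DMSO-only wells as the low control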
# Conditions: recombinant ADAM17, EDANS/DABCYL FRET peptide cleavage; at 6.95 µM; hits give high values
# Chain of Disintegrin and metalloproteinase domain-containing protein 17 (Homo sapiens) (P78536 215-824 limits assumed): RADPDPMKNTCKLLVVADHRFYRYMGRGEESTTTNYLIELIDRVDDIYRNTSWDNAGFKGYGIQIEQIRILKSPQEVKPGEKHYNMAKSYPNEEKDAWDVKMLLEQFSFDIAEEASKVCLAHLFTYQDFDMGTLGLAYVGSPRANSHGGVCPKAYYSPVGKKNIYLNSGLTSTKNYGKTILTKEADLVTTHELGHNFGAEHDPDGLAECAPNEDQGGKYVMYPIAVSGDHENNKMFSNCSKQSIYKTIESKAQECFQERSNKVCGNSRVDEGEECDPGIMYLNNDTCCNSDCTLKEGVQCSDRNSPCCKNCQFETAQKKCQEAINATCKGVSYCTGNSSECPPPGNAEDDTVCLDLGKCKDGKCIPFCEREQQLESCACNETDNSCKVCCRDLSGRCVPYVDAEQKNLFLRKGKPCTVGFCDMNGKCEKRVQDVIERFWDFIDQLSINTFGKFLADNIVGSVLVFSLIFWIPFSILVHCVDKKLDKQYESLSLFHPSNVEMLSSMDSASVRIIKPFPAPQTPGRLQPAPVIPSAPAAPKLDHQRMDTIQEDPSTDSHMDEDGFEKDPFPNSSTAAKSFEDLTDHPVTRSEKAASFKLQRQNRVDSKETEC
row,SMILES,inhibition
1,Cc1ccc(Cn2cc(CN3[C@@H](CC(C)C)COc4ccc(Cl)cc4S3(=O)=O)nn2)cc1,-0.49% (inactive)
2,O=C(CCCCCN1C(=O)C2C3C=CC(C3)C2C1=O)Nc1ccccn1 (centres undefined),2.59% (inactive)
3,O=C(c1cccc(C(F)(F)F)c1)N1CC[C@H]2[C@H](CCCN2Cc2cc(F)cc(F)c2)C1,-0.58% (inactive)
4,O=C(CSc1nc2ccc(Nc3nc(N4CCOCC4)nc(N4CCOCC4)n3)cc2s1)NCc1ccco1,-1.45% (inactive)
5,COc1ccnc(NC(=S)N2CCN(c3ncc(C(F)(F)F)cc3Cl)CC2)c1,-3.73% (inactive)
6,CCCn1nc(C(=O)NNC(=O)CCOc2ccccc2OCC)c2ccccc2c1=O,-0.01% (inactive)
7,CN(C(=O)c1cccc(NC(=O)Cc2cccc([N+](=O)[O-])c2)c1)C1CCCCC1,10.3% (active)
8,Cc1ccc(NC(=S)NNC(=O)CSc2nnc(SCc3ccccc3Cl)s2)cc1,9.53% (active)
9,COc1cccc(NC(=O)C2C(c3ccccc3)C2(Cl)Cl)c1 (centres undefined),9.55% (active)
10,COC(=O)[C@@]12CCCCC=C1N(CCc1ccc(Cl)cc1)C(=O)[C@H]2CC(=O)NCc1ccc(OC)c(OC)c1,-0.2% (inactive)
11,COc1cccc(N(C)C(=O)[C@@H](C)[C@@H](O)c2ccc3ccccc3c2)c1,-0.07% (inactive)
12,COc1ccc(S(=O)(=O)Nc2ccc(O)c(Sc3nc4ccccc4s3)c2)cc1,9.23% (active)
13,O=C1[C@H]2[C@@H](c3ccc(Cl)cc3)N3C(=O)N(c4cccc(F)c4)C(=O)[C@@]3(Cc3ccccc3)[C@H]2C(=O)N1C1CCCCC1,-3.52% (inactive)
14,Cc1cc(C)c(C#N)c(SCc2[nH]nc3c2C(c2ccccc2)C(C#N)=C(N)O3)n1 (centres undefined),12.4% (active)
15,CCOc1ccc(-n2c(SCC(=O)Nc3cc(C)c(NC(=O)c4ccccc4)cc3OC)nnc2-c2cccc(Cl)c2)cc1,6.75% (inactive)
16,CC(C)(C)OC(=O)NCCc1ccccc1/C=C/S(=O)(=O)NCc1ccc(F)cc1,1.57% (inactive)
17,CCOc1ccc(Nc2nc(Cc3nnc(SCC(=O)NC4CCCC4)n3C)cs2)cc1,-1.2% (inactive)
18,CCOC(=O)[C@]12CCCCC/C=C\1N(Cc1ccc(OC)cc1)C(=O)[C@H]2CC(=O)N1CCOCC1,-0.25% (inactive)
19,COc1ccc(C(=O)OCCN(C)C2CN(Cc3cn(Cc4cccc(C)c4)nn3)S(=O)(=O)C2)cc1OC (centres undefined),0% (inactive)
20,CCCN(CC(=O)NC(=O)NC1CCCCC1)CC(=O)Nc1cc(Cl)ccc1Cl,9.13% (active)
21,COc1ccc(C(C(=O)NC2CCCCC2)N(C(=O)CCl)c2ccccc2Cl)cc1 (centres undefined),-0.76% (inactive)
22,CSc1ccc(C=Nn2c(-c3ccc(F)cc3)n[nH]c2=S)cc1,-0.62% (inactive)
23,CC[C@@H](CCC(=O)N(c1ccccc1)c1ccccc1)C1CC1,-3.63% (inactive)
24,C=CC(COCc1ccccc1)N(Cc1ccccc1)S(=O)(=O)c1ccccc1Br (centres undefined),-0.15% (inactive)
25,N#C/C(=C/c1ccc(N2CCCCC2)o1)C(=O)NCCc1c[nH]c2ccccc12,15.4% (active)
26,Fc1ccc2nc(COCc3nc4ccc(F)cc4[nH]3)[nH]c2c1,-1.4% (inactive)
27,C[C@@]12C(=O)N(c3cccc(Br)c3)C(=O)N1[C@H](c1ccc(Cl)cc1)[C@@H]1C(=O)N(C3CCCCC3)C(=O)[C@@H]12,13.3% (active)

row,SMILES,inhibition
1,CN(C)Cc1cn(-c2ccc(-c3noc4c3C(=O)N(CC(=O)N3CCOCC3)CC4)cc2)nn1,-1.12% (inactive)
2,O=C1C(=O)N(Cc2ccc(-c3ccsc3)cc2)c2ccc(OC(F)(F)F)cc21,1.76% (inactive)
3,O=S1(=O)c2ccc(Br)cc2OC[C@H](Cc2ccccc2)N1Cc1cn(Cc2ccccc2)nn1,-10.2% (inactive)
4,CCn1c(SCC(=O)N/N=C/c2ccccc2OCC(=O)O)nnc1-c1ccc(C(C)(C)C)cc1,-1.28% (inactive)
5,CC1(C(=O)NCc2ccc3c(c2)OCO3)CCN1C(=O)Cc1cccc2ccccc12 (centres undefined),-3.18% (inactive)
6,CC1=CC(C)(C)NC(=S)N1c1ccccc1,-5.69% (inactive)
7,C[C@H](NC(=O)c1nc[nH]c1C(=O)NCC(=O)OC(C)(C)C)C(=O)OCc1ccccc1,0.33% (inactive)
8,COC(=O)C1CN(CCc2ccccc2)CCS(=O)(=O)N1Cc1ccc(F)cc1 (centres undefined),-9.15% (inactive)
9,CC(C)N(C(=O)[C@H]1C[C@H](CC(=O)NC(C)(C)C)C(=O)N2CCc3c([nH]c4ccc(Cl)cc34)[C@]12C)C(C)C,8.65% (active)
10,COc1cccc(CNC(C)C(=O)Nc2ccc(S(=O)(=O)N3CCCC3)cc2)c1 (centres undefined),-0.82% (inactive)
11,COC1=C[C@H](C(=O)NCCNC(C)=O)[C@H](C)[C@@H](c2ccccc2)CC1=O,-1.19% (inactive)
12,COCCCNC(=O)C[C@H]1C[C@@]2(C(=O)OC)C(=C[C@H](C(C)(C)C)O[C@@H]2C)N(Cc2ccc(Cl)cc2Cl)C1=O,3.29% (inactive)
13,O=C(NC1CCCCN(Cc2ccc(Cl)cc2)C1=O)c1ccc(Br)cc1 (centres undefined),5.04% (inactive)
14,O=C(c1c[nH]c2ccccc12)N1CCC(Oc2cccnc2)CC1,1.77% (inactive)
15,O=C(C[C@H]1C(=O)N(c2ccc(F)c(F)c2)C[C@@H]1Cc1ccccc1)Nc1ccccc1,9.24% (active)
16,C=C(C)COc1ccc(-c2n[nH]c(C)c2-c2ccccc2)c(O)c1,10.9% (active)
17,FC(F)(F)c1cccc(Cn2ccc3ccc(-c4ccc5ccn(Cc6ccccc6)c5c4)cc32)c1,-14.4% (inactive)
18,CCC(=O)OCc1c(C(F)(F)F)nn(C)c1Oc1cccc(C(F)(F)F)c1,-2.77% (inactive)
19,CC(C)Oc1cc(F)ccc1-c1cc(C(=O)Nc2ccc(F)cc2)[nH]n1,2.41% (inactive)
20,COc1ccc(CCC(=O)OCC(=O)Nc2ccc(C)c(S(=O)(=O)N(C)C)c2)cc1,0.46% (inactive)
21,Cc1cccc([C@@H]2[C@@H]3C(=O)N(Cc4ccccc4)C(=O)[C@@H]3[C@]3(Cc4ccc(Cl)cc4)C(=O)N(c4cccc(Cl)c4)C(=O)N23)c1,1.28% (inactive)
22,Cc1ccc(-n2c(SCC(=O)Nc3ccc(S(=O)(=O)Nc4nccs4)cc3)nnc2-c2ccncc2)cc1,-0.27% (inactive)
23,Cc1ccc(OCc2nnc(SC/C=C/c3ccccc3)n2Cc2ccco2)cc1,10.7% (active)
24,CCC(C)[C@@H](C(=O)OC)N(CCc1cn(Cc2ccccc2)nn1)S(=O)(=O)c1ccccc1Br (some centres undefined),6.37% (inactive)
25,N#Cc1cccc(C(=O)NCC2CCN(C(=O)C(=O)c3cc4ccccc4o3)CC2)c1,-3.28% (inactive)
26,O=C(Nc1cc(F)cc(F)c1)OC1CCC12CCC(c1ccccc1)CC2 (centres undefined),3.79% (inactive)
27,COc1ccc(C(CCN(Cc2ccc(OC)c(OC)c2)C(=O)CCl)c2ccccc2)cc1 (centres undefined),12.5% (active)

row,SMILES,inhibition
1,Cc1ccc(C)c(NC(=S)NNC(=S)Nc2ccc(C(C)C)cc2)c1,11% (active)
2,Nc1[nH]c(/C=C2/CCCCC2n2[nH]c(=O)n(-c3ccccc3)c2=O)c(Cc2ccccc2)[n+]1Cc1ccccc1 (centres undefined),-3.48% (inactive)
3,c1coc(CCNc2ncnc3ccc(-c4ccc5c(c4)OCO5)cc23)c1,-61.9% (inactive)
4,Cc1cc(-c2ccc(C)c(S(=O)(=O)NCCCN(Cc3ccccc3)C(C)C)c2)on1,-3.83% (inactive)
5,CC(C)(C)OC(=O)NCc1cc(F)ccc1/C=C/S(=O)(=O)NCCc1ccccc1,4.18% (inactive)
6,CCOC(=O)c1cccc(NC(=O)CCn2nnc3ccccc32)c1,-1.7% (inactive)
7,COc1ccc(N2CCN(CCNS(=O)(=O)c3ccc(Cl)s3)CC2)cc1,-0.88% (inactive)
8,COc1ccccc1CCNC(=O)C1CCN(c2nc(C)cc(C)n2)CC1,-1.54% (inactive)
9,Cc1cc(NC(=O)CN2C(=O)NC(CC(C)C)C2=O)no1 (centres undefined),10.8% (active)
10,COc1ccc(CSc2nnc(SCC(=O)Nc3ccccc3C(F)(F)F)s2)cc1,1.07% (inactive)
11,O=C(Nc1nc2ccc(Cl)cc2s1)c1cc(-c2ccc(Cl)cc2)nc2ccccc12,-5.76% (inactive)
12,COC(=O)C1CN(CC(C)C)CCS(=O)(=O)N1Cc1ccc(C)cc1 (centres undefined),-8.74% (inactive)
13,Cn1nc(C(F)(F)F)c(C(=O)Nc2cccc(C(F)(F)F)c2)c1SCc1ccc(Cl)cc1,19.8% (active)
14,O=C(CC(=O)N/N=C\c1cccc(Cl)c1Cl)NCc1ccccc1,-1.85% (inactive)
15,O=C(C(=O)N1CCC(CNS(=O)(=O)Cc2ccccc2)CC1)c1cc2ccccc2o1,-3.01% (inactive)
16,CCOC(=O)c1cccc(NC(=O)CN(c2ccc(C)cc2)S(=O)(=O)c2c(C)noc2C)c1,7.3% (inactive)
17,COc1ccc(/C=C2\CC3(OC(C)=O)CCCN2C3)cc1 (centres undefined),-3.86% (inactive)
18,C=CCOc1ccccc1/C=N/NC(=O)Cc1ccccc1,11.4% (active)
19,O=S(=O)(Nc1ccc(Oc2ncccn2)c(Cl)c1)c1ccc(F)cc1,-3.11% (inactive)
20,O=C(N1CCOCC1)N1CC[C@H]2[C@H](CCCN2Cc2ccc(F)cc2)C1,-3.39% (inactive)
21,Cc1cc(C)cc(OCC(=O)O/N=C(\N)Cc2ccc([N+](=O)[O-])cc2)c1,3.53% (inactive)
22,CN(CCO)c1cccc2c1S(=O)(=O)N(Cc1cn(Cc3ccc(C(F)(F)F)cc3)nn1)Cc1ccccc1O2,-1.94% (inactive)
23,COc1cccc(C2CC(c3cccs3)=NN2C(=O)CSC2=NCCS2)c1OC (centres undefined),-4.82% (inactive)
24,CC(=O)OC12CCCN(C1)/C(=C/c1ccncc1)C2 (centres undefined),-1.16% (inactive)
25,CCOC(=O)c1csc(NC(=O)Nc2cccc(OC)c2)n1,-0.26% (inactive)
